We go through 27 molecules from PubChem BioAssay.

Activity calls are given as the source filed them.
Note: test concentration not given here.

One test in a line: JC-1 mitochondrial signal, unstimulated MM1S myeloma – cell-based, JC-1 fluorescence, 24 h, 100 nL compound, profiling panel (AID 1170). The conditions noted are these: MM1S mitochondrial potential, higher = more signal.
Molecule `CCOC(=O)[C@H](Cc1ccccc1)NC(=O)CCC1CC(OC(=O)NCCc2ccc(F)cc2)CC2(CCCC(COC(=O)NCCC(C)C)O2)O1` (some centres not stated) gave a z-score of -0.941. Still for that read-out and setting: the figure for `CO[C@H]1COC(=O)[C@H](C)COC(=O)[C@@H](OCc2ccccc2)C=C[C@@H]1C` is 1.26; for `O=C1[C@H]2[C@H]3[C@H](O)[C@H](O)CC(=NOC[C@@H](O)COCc4ccco4)[C@@H]3CC[C@H]2C(=O)N1Cc1ccccc1` it is -0.782; for `CC(C)=CCCC(C)=CCON=C1C[C@@H](O)[C@@H](O)[C@@H]2[C@@H]3C(=O)N(Cc4ccc5c(c4)OCO5)C(=O)[C@@H]3CC[C@H]12` it is -0.488. The same measure, in the same setting: the value for `COC(=O)[C@H](C)NC(=O)CC=C[C@@H](C)[C@@H]1C=C[C@H](O)[C@@H](CO)O1` was -0.463.

For the molecule `COc1ccc(COC(=O)NN=C2C[C@@H](O)[C@@H](O)[C@@H]3[C@@H]4C(=O)N(C[C@@H]5CCCO5)C(=O)[C@@H]4CC[C@@H]23)cc1`, the z-score was -1.38.

The next test is described as follows: resazurin metabolic signal in A549 cells – cell-based, resazurin fluorescence, 24 h, PK04 Diversity Set, profiling panel (AID 1171). The settings on record: A549 viability, higher = more signal, called active from +8 up or from −8 down.
Consider `COC(=O)[C@H](C)NC(=O)CCC1CC(OC(=O)NCc2cccc3ccccc23)CC2(CCCC(COC(=O)NCc3ccccc3)O2)O1` (some centres not stated), for which the z-score is 2.64 (inactive). Same read-out and setting: the figure for `O=C1CCCC=C1C(O)C1CCCCC1` (configuration not stated) is 0.436 (inactive). For `COc1ccc(COC(=O)NN=C2C[C@@H](O)[C@@H](O)[C@@H]3[C@@H]4C(=O)N(Cc5ccccc5)C(=O)[C@@H]4CC[C@@H]23)cc1`, the z-score was 0.399 (inactive). Same read-out and setting: the figure for `CO[C@H]1COC(=O)CC=C[C@H](C)[C@H](OC)COC(=O)[C@@H](C)NC(=O)CC=C[C@@H]1C` is 0.691 (inactive). The same measure, in the same setting: the figure for `CC(C)CON=C1[C@H]2CCn3c(=O)n(C)c(=O)n3[C@H]2[C@H](O)[C@@H]2O[C@H]12` is -0.143 (inactive); for `CCOC(=O)CCN1C(=O)[C@H]2[C@H]3[C@H](O)[C@H](O)CC(=NOCC=C(C)CCC=C(C)C)[C@@H]3CC[C@H]2C1=O` it is -0.23 (inactive). On the same count and under the same terms, the figure for `CC[C@@H](c1ccccc1)n1c(=O)n2n(c1=O)[C@H]1[C@H](O)[C@@H]3O[C@@H]3C(=NOCc3ccccc3)[C@H]1CC2` is -2.54 (inactive). For `CC(CCN1CCCc2nc(C)c(C)cc21)=NO[C@@H](C)c1cn([C@H](CO)Cc2ccccc2)nn1`, the z-score is -0.131 (inactive). `COC(=O)[C@H](C)NC(=O)CCC1CC(OC(=O)NCCc2ccc(F)cc2)CC2(CCCC(COC(=O)NCC3CCCCC3)O2)O1` (some centres not stated): the z-score was 0.541 (inactive). Regarding `CCOC(=O)[C@H](Cc1ccccc1)NC(=O)CCC1CC(OC(=O)NCc2ccc3c(c2)OCO3)CC2(CCCC(COC(=O)NCCCN3CCCC3=O)O2)O1` (some centres not stated), the z-score was 0.529 (inactive).

Regarding `CC(CCC(=O)OC[C@H]1O[C@H](C#Cc2ccccc2)C=C[C@@H]1Oc1ccc(C)cc1)=NOC[C@@H](C)[C@H](OCc1ccccc1)C(C)C`, the z-score is 0.865 (inactive). On to `CCN1C(=O)[C@H]2[C@H]3[C@H](O)[C@H](O)CC(=NOC[C@@H](O)[C@H]4O[C@@H]5OC(C)(C)O[C@@H]5[C@H]4O)[C@@H]3CC[C@H]2C1=O`, for which the z-score is -0.794 (inactive). As for `CC(C)CON=C1C[C@@H](O)[C@@H](O)[C@@H]2[C@@H]3C(=O)N(Cc4ccc5c(c4)OCO5)C(=O)[C@@H]3CC[C@@H]12`, the z-score is 0.471 (inactive). As for `C=CC[C@@H]1C=C[C@H](ON=C2C[C@@H](O)[C@@H](O)[C@@H]3[C@@H]4C(=O)N(CC)C(=O)[C@@H]4CC[C@@H]23)[C@@H](CO)O1`, the z-score is -0.28 (inactive).

Take `CO[C@H]1COC(=O)CCC[C@H](C)[C@H](OC)COC(=O)CC=C[C@@H]1C`: the z-score is 0.285 (inactive). On the same count and under the same terms, the figure for `COc1ccc2c(c1)O[C@@H](c1cccc(C(F)(F)F)c1)[C@H](O)C2=O` is -0.536 (inactive); for `CC(CCN1CCCc2nc(C)c(C)cc21)=NOC[C@@H](O)COCc1ccco1` it is 0.287 (inactive); for `CCN1C(=O)[C@H]2[C@H]3[C@H](O)[C@H](O)CC(=NO[C@@H]4O[C@H](CO)[C@@H](O)[C@H](O)[C@H]4O)[C@H]3CC[C@H]2C1=O` it is 0.14 (inactive). On the same count and under the same terms, the figure for `CCOC(=O)[C@H](CC(C)C)NC(=O)CCC1CC(OC(=O)NCc2ccc3c(c2)OCO3)CC2(CCCC(COC(=O)NCCOc3ccccc3)O2)O1` (some centres not stated) is 0.494 (inactive). With `O=C1C2=CC[C@H]3C(=O)N(c4ccc(F)cc4F)C(=O)[C@H]3[C@H]2[C@H](O)[C@@H]2O[C@H]12`, the z-score was -0.0843 (inactive).

Regarding `CC(=O)OC[C@H]1O[C@H](C#CCCc2ccccc2)C=C[C@@H]1OC(C)=O`, the z-score was -0.182 (inactive).
